Assay [1] has as its target Transcriptional activator Myb (Homo sapiens) (UniProt P10242). In words: ATG_Myb_CIS: Attagene CIS-FACTORIAL HepG2 Assay for human Myeloblastosis (Myb) Proto-Oncogene Transcription Factor (AID 2282986). As to conditions: HepG2 Attagene CIS-FACTORIAL Myb reporter transcription; actives raise or lower the signal. Summed up:
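Endogenous transcription factor activity at a Myb-responsive cis element is reported in human liver HepG2 cells after 24 h chemical treatment. Reporter mRNA is detected by RT-PCR and capillary electrophoresis fluorescence, with DMSO as baseline.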

Assay [2] concerns the target Nuclear respiratory factor 1 (Homo sapiens) (UniProt Q16656). Put plainly: ATG_NRF1_CIS: Attagene CIS-FACTORIAL HepG2 Assay for human Nuclear Respiratory Factor 1 (NRF1) Orphan Gene (AID 2282987). The conditions noted are these: HepG2 NRF1 cis-element reporter, Attagene multiplex; actives raise or lower the signal. The method, boiled down: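 Human hepatoma HepG2 cells carrying transfected promoter-regulated reporter units were incubated with test chemicals for 24 h. Reporter transcripts were measured by RT-PCR plus capillary electrophoresis, and endpoints derived by bidirectional fitting with DMSO as baseline.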

Assay [3] in a line: ATG_NFI_CIS: Attagene CIS-FACTORIAL HepG2 Assay for human Nuclear Factor I (NFI) (AID 2282989). As to conditions: HepG2 cis-regulatory reporter, NFI response element transcription; actives raise or lower the signal. The method, boiled down:
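HepG2, transient MRTU, 24 h exposure; RNA→cDNA→PCR→FAM label→HpaI→CE fluorescence. Bidirectional fit, DMSO = baseline.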

The nature of assay [4]: ATG_NRF2_ARE_CIS: Attagene CIS-FACTORIAL HepG2 Assay for human Nuclear Factor Erythroid 2 Related Factor 2 (NFR2) response to Antioxidant Response Elements (ARE) (AID 2282992).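 As to AC50: reporter mRNA level measured by RT-PCR and capillary electrophoresis fluorescence.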 As to conditions: HepG2 Attagene ARE/NRF2 reporter, transcription factor activity; actives raise or lower the signal. The method, boiled down: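 Endogenous transcription factor activity in human liver HepG2 cells is tracked via a cis-element-driven reporter within a multiplexed set. mRNA induction is read by RT-PCR and capillary electrophoresis after 24 h, with DMSO as baseline.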

A short description of assay [5]: ATG_Oct_MLP_CIS: Attagene CIS-FACTORIAL HepG2 Assay for human Octamer-Binding Transcription Factor (Oct) (AID 2282993). The conditions noted are these: HepG2 Attagene cis-factorial Oct reporter, mRNA; actives raise or lower the signal. Summed up: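 Multiplexed cis-reporter assay in human liver HepG2 cells, 24 h incubation. Reporter RNA amplified and labelled, then resolved by capillary electrophoresis; DMSO serves as negative control and baseline.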

Assay [6] can be described thus: BSK_3C_TissueFactor: BioMAP Diversity Plus: 3C Assay for Tissue Factor Biomarker Activity (AID 2282997). As to conditions: BioMAP 3C HUVEC, tissue factor biomarker readout; actives raise or lower the signal. Summed up: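 In this endothelial system, HUVEC are treated for 24 h and Tissue Factor is assessed by ELISA, normalised to DMSO.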
Assay [7] is described as follows: BSK_3C_uPAR: BioMAP Diversity Plus: 3C Assay for Urokinase-type plasminogen activator receptor (uPAR) Biomarker Activity (AID 2282998). The conditions noted are these: BioMAP 3C HUVEC, uPAR biomarker ELISA; actives raise or lower the signal. The method, boiled down: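 Dose primary human umbilical vein endothelial cells, incubate 24 h, measure cell-surface uPAR by ELISA, then fit the signal in both directions against the DMSO negative control.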
A general note: ELISA stands for enzyme-linked immunosorbent assay.

Assay [8] in a line: BSK_3C_VCAM1: BioMAP Diversity Plus: 3C Assay for Vascular cell adhesion molecule 1 (VCAM1) Biomarker Activity (AID 2282999). As to conditions: BioMAP 3C HUVEC, VCAM1 ELISA, cytokine-stimulated; actives raise or lower the signal. The method, boiled down: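 HUVEC primary cells, 24 h compound exposure; VCAM-1 by ELISA; gain/loss of signal fitted bidirectionally vs DMSO baseline.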

The nature of assay [9]: BSK_4H_Eotaxin3: BioMAP Diversity Plus: 4H Assay for Eotaxin 3 Biomarker Activity (AID 2283000).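 As to outcome: CCL26 protein level quantified by ELISA in parallel with SRB cytotoxicity check.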 The conditions noted are these: primary human endothelial cells (HUVEC); actives raise or lower the signal. Summed up: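 ELISA quantitation of CCL26 (Eotaxin-3) protein from chemically dosed human vascular endothelial cells at 24 h; increases and decreases both scored relative to DMSO-treated baseline.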

In assay [10] the target is human Peroxisome Proliferator-activated Receptor alpha (PPARa), PPARA (gene 5465) (UniProt Q07869). Put plainly: ATG_PPARa_TRANS: Attagene TRANS-FACTORIAL HepG2 Assay for human Peroxisome Proliferator-activated Receptor alpha (PPARa) (AID 2283001; active = hit-call score of the fitted dose curve at least 0.9, where 1 is the maximum). The method, boiled down: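 HepG2, transient MRTU transfection, 24 h treatment. RT-PCR → FAM labelling → capillary electrophoresis. Fit vs DMSO, positive direction.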
human Peroxisome Proliferator-activated Receptor alpha (PPARa), PPARA (gene 5465), sequence (Q07869 whole entry, looked up): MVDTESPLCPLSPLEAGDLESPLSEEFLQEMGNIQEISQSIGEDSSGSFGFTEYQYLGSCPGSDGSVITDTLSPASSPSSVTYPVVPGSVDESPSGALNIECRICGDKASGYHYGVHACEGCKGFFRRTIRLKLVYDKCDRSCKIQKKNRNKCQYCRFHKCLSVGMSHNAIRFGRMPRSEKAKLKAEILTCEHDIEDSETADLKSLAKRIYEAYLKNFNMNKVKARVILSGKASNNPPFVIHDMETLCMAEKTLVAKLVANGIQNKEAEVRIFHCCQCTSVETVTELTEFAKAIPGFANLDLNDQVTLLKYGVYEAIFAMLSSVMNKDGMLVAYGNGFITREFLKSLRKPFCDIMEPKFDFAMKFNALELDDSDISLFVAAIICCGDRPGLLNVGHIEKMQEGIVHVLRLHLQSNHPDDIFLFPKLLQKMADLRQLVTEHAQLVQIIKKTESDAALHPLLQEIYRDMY

Read-out in assay [11]: Intercellular Adhesion Molecule 1 (ICAM1), ICAM1 (gene 3383)
Put plainly: BSK_3C_ICAM1: BioMAP Diversity Plus: 3C Assay for Intercellular Adhesion Molecule 1 (ICAM1) Biomarker Activity (AID 2283003). As to conditions: primary human endothelial cells (HUVEC); actives raise or lower the signal. Summed up: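 ELISA readout of ICAM1 in human umbilical vein endothelial cells in the 3C system, taken 24 h post-dose. Gain or loss of signal versus DMSO was fitted in both directions, with SRB total-protein staining run in parallel.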

Assay [12] has as its target Retinoic acid receptor alpha (Homo sapiens) (UniProt P10276). Put plainly: ATG_RARa_TRANS: Attagene TRANS-FACTORIAL HepG2 Assay for human Retinoic Acid Receptor alpha (RARa) (AID 2283005; active = hit-call score of the fitted dose curve at least 0.9, where 1 is the maximum). The method, boiled down:
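HepG2 transiently transfected with multiplex GAL4-UAS reporter units including a human RARa–GAL4 chimera; 24 h compound exposure. Reporter mRNA quantified by RT-PCR, 6-FAM labeling and capillary electrophoresis; gain of signal versus DMSO.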

A short description of assay [13]: BSK_3C_Proliferation: Cell Proliferation Assessment in the BioMAP Diversity Plus: 3C Assay (AID 2283006).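 As to AC50: potency may reflect either rise or fall in cell number versus DMSO.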 As to conditions: primary human endothelial cells (HUVEC). Summed up: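 Proliferation as total protein: sulforhodamine B (0.1%) stain of TCA-fixed subconfluent human umbilical vein endothelial cells, absorbance 560 nm, 48 h after dosing. Activity fitted in both directions against DMSO baseline.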

In assay [14] the target is Peroxisome proliferator-activated receptor gamma (Homo sapiens) (UniProt P37231). In words: ATG_PPARg_TRANS: Attagene TRANS-FACTORIAL HepG2 Assay for human Peroxisome Proliferator-activated Receptor-gamma (PPARg) (AID 2283007; active = hit-call score of the fitted dose curve at least 0.9, where 1 is the maximum). Summed up:
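Human hepatoma HepG2, transient MRTU transfection, 24 h treatment. mRNA reporter signal by RT-PCR plus capillary electrophoresis, fluorescence detection; fitted for increase over DMSO negative control.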

In assay [15] the target is Nuclear receptor subfamily 1 group I member 2 (Homo sapiens) (UniProt O75469). Put plainly: ATG_PXR_TRANS: Attagene TRANS-FACTORIAL HepG2 Assay for human Pregnane X Receptor (PXR) (AID 2283008; active = hit-call score of the fitted dose curve at least 0.9, where 1 is the maximum). Summed up:
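HepG2 transfected (FuGene 6) with GAL4-UAS reporter units + PXR-Gal4 chimera; dosed 24 h. Total RNA → oligo(dT) RT → PCR → 6-FAM primer extension → HpaI cut → CE. Gain-of-signal vs DMSO.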

Assay [16] deals with human Retinoic Acid Receptor gamma (RARg), RARG (gene 5916) (UniProt P13631). In words: ATG_RARg_TRANS: Attagene TRANS-FACTORIAL HepG2 Assay for human Retinoic Acid Receptor gamma (RARg) (AID 2283009; active = hit-call score of the fitted dose curve at least 0.9, where 1 is the maximum). Summed up:
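Transactivation of exogenous RARg-Gal4 fusion measured as reporter transcript induction after 24 h in transfected HepG2 cells. RNA reverse-transcribed, amplified, fluorescently labeled and resolved by capillary electrophoresis; increase relative to DMSO.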

The nature of assay [17]: ATG_NF_kB_CIS: Attagene CIS-FACTORIAL HepG2 Assay for human Nuclear Factor Kappa B (NF-kB) (AID 2282991). The conditions noted are these: HepG2 Attagene cis-factorial NF-kB reporter mRNA; actives raise or lower the signal. Summed up: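 Multiplexed cis-reporter assay in transiently transfected HepG2. 24 h treatment; RNA isolated, RT-PCR, labelled fragments resolved by CE. DMSO baseline.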

Assay [18] has as its target human Peroxisome Proliferator-activated Receptor delta (PPARd), PPARD (gene 5467) (UniProt Q03181). Put plainly: ATG_PPARd_TRANS: Attagene TRANS-FACTORIAL HepG2 Assay for human Peroxisome Proliferator-activated Receptor delta (PPARd) (AID 2283002; active = hit-call score of the fitted dose curve at least 0.9, where 1 is the maximum). Summed up: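 HepG2 cells transiently transfected with GAL4-UAS multiplexed reporter units driven by exogenous chimeric NR-GAL4 proteins; 24 h compound exposure. Reporter mRNA measured by RT-PCR, 6-FAM primer extension, HpaI digestion and capillary electrophoresis; gain of signal fitted relative to DMSO.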

The target in assay [19] is Cellular tumor antigen p53 (Homo sapiens) (UniProt P04637). Put plainly: ATG_p53_CIS: Attagene CIS-FACTORIAL HepG2 Assay for human p53 Transcription Factor (AID 2282994). The conditions noted are these: HepG2 p53 cis-element reporter, Attagene mRNA; actives raise or lower the signal. Summed up:
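Steps: transfect HepG2 with multiplexed cis reporter constructs; dose chemicals 24 h; extract RNA, reverse-transcribe, PCR-amplify reporter sequences; FAM-label, HpaI-digest, resolve fragments by CE. Activity fitted both directions relative to DMSO.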

For six compounds, outcome and AC50 results are on record in PubChem BioAssay (EPA / NIEHS).

Each structure is given as a SMILES string. Records with an inconclusive call do not appear. Calls of active or inactive are those of the source. The calls were made as follows, unless noted: active = hit-call score of the fitted dose curve at least 0.9, where 1 is the maximum; inactive = score below 0.9.

human Peroxisome Proliferator-activated Receptor delta (PPARd), PPARD (gene 5467), sequence (Q03181 whole entry, looked up, the tested form may be a part): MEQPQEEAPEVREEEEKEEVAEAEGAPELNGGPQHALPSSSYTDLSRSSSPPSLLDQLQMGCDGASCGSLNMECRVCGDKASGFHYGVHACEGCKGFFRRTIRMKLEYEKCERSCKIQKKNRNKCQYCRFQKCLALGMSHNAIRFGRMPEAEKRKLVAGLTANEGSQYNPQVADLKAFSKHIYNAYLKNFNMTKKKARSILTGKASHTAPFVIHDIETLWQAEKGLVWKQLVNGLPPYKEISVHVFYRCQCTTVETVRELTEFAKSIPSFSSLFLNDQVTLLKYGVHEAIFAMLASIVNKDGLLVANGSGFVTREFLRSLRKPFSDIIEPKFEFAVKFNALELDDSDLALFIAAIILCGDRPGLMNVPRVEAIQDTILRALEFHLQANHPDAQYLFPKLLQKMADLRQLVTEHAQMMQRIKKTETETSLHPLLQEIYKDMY
Transcriptional activator Myb (Homo sapiens), sequence (P10242 whole entry, looked up): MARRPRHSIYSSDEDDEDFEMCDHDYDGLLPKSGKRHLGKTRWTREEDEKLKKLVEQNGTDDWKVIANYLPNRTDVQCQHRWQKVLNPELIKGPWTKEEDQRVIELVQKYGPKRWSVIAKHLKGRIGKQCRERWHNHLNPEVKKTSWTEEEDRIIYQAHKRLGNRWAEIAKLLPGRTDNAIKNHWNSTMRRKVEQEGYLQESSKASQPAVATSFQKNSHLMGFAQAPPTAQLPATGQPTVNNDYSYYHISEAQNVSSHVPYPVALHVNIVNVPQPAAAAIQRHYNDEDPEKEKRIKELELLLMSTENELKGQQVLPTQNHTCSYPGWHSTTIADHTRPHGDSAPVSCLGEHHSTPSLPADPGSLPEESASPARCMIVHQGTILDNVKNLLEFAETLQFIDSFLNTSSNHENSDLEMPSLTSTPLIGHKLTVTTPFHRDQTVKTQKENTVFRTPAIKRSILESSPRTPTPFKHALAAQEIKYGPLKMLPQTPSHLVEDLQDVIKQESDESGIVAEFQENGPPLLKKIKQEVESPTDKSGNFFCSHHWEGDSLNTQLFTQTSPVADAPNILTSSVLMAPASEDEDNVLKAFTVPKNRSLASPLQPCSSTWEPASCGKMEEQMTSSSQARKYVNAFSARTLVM
Nuclear receptor subfamily 1 group I member 2 (Homo sapiens), sequence (O75469 whole entry, looked up, the tested form may be a part): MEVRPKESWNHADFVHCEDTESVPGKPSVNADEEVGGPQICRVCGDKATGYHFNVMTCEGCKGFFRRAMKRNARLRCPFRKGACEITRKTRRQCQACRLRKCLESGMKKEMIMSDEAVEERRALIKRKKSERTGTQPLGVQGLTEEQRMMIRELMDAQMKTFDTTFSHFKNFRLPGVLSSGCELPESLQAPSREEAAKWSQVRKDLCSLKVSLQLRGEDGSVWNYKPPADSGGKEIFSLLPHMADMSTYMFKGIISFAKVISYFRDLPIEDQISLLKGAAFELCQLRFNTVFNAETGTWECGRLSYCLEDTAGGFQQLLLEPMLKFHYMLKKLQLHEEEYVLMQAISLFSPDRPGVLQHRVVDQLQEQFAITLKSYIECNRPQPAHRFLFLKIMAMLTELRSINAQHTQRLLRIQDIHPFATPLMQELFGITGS
Nuclear respiratory factor 1 (Homo sapiens), sequence (Q16656 whole entry, looked up): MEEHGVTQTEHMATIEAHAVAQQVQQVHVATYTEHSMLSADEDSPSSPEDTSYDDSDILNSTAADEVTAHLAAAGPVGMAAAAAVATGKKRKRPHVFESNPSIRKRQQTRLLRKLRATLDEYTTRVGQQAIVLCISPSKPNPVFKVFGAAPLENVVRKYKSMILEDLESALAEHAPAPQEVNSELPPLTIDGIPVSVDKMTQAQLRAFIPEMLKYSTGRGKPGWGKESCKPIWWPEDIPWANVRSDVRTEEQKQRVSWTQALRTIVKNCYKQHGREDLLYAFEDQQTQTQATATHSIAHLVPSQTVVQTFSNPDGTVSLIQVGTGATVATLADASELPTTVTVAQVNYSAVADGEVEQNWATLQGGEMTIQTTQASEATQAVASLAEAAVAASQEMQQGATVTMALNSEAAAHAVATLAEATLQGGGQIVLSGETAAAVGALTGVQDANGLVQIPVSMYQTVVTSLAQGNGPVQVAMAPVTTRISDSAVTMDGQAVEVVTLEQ
Peroxisome proliferator-activated receptor gamma (Homo sapiens), sequence (P37231 whole entry, looked up): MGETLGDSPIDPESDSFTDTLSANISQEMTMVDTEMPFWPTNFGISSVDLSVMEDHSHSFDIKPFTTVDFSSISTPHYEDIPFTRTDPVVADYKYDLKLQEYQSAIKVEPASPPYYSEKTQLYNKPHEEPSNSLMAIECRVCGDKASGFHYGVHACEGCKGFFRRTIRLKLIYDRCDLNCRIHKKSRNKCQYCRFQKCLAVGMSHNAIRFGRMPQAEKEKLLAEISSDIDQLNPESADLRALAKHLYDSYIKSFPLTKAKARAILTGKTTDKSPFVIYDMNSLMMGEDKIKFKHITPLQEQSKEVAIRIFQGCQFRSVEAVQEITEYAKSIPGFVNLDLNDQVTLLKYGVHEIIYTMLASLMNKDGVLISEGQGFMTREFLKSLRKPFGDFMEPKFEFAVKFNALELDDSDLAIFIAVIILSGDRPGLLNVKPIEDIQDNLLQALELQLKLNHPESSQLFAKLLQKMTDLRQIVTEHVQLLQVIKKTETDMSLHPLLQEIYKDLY
human Retinoic Acid Receptor gamma (RARg), RARG (gene 5916), sequence (P13631 whole entry, looked up, the tested form may be a part): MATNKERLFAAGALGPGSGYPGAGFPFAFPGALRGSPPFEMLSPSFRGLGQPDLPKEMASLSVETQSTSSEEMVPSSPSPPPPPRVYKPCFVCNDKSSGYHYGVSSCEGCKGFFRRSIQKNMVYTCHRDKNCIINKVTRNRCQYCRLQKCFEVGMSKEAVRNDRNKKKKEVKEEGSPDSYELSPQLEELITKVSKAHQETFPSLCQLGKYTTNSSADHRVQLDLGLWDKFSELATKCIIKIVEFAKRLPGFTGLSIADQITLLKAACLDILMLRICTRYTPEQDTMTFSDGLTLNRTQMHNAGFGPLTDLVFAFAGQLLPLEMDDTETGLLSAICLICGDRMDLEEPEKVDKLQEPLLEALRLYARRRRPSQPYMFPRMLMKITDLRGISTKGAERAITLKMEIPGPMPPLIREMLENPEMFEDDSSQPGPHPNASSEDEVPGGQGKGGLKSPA
Retinoic acid receptor alpha (Homo sapiens), sequence (P10276 whole entry, looked up, the tested form may be a part): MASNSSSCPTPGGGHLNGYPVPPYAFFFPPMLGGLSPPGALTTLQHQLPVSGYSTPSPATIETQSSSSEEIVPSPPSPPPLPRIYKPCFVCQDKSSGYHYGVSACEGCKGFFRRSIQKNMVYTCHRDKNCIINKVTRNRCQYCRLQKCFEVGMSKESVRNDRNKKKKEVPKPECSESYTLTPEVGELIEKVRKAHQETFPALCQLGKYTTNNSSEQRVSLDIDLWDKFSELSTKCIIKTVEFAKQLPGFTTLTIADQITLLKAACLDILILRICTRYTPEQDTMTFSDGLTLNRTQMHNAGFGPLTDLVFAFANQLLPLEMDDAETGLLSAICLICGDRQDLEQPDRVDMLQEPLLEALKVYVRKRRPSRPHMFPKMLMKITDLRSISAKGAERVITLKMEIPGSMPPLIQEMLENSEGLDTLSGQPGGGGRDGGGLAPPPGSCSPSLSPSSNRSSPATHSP
Cellular tumor antigen p53 (Homo sapiens), sequence (P04637 whole entry, looked up, the tested form may be a part): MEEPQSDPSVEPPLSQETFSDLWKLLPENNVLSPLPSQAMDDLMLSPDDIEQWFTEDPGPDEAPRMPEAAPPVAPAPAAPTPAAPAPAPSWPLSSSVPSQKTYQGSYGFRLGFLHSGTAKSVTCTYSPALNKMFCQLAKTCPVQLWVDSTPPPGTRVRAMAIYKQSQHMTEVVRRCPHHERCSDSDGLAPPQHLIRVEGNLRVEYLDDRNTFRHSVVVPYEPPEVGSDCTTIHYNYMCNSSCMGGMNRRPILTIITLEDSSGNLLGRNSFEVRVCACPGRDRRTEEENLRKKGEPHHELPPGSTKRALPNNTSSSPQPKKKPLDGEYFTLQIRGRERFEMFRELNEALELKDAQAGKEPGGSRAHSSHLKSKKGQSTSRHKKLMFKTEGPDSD

Broadly, the AC50 is the midpoint of the concentration-response curve, whichever way the signal moves. Consider `Nc1ccc2ccccc2c1`, for which the compound was classed as inactive in assay [1], in assay [2], in [3], in assay [4], in [5] and in assay [6]. In addition, the result in assay [7], in assay [8], in assay [10], in assay [11], in [12] and in assay [13] was inactive. Besides, the outcome in assay [14], in [15] and in [16] was inactive. Further, the AC50 in [9] is 9.1 µM (active).

`Cc1ccc([N+](=O)[O-])cc1C`: the outcome in assay [1], in [2], in assay [3], in assay [17], in assay [4] and in [5] was inactive. For the same compound, the result in assay [6], in assay [7], in assay [8], in assay [9], in assay [10] and in [11] was inactive. The outcome in [13] and in assay [15] was inactive.

As for `O=S(=O)(c1ccc(O)cc1)c1ccc(O)cc1`, the call in [1], in assay [2], in assay [3], in [17], in [4] and in [5] was inactive. The call in assay [18] and in [15] was inactive. For the same compound, the AC50 in assay [14] was 22.4 µM (active).

On to `CCNc1nc(Cl)nc(NC(C)(C)C)n1`, for which the compound was called inactive in [1], in assay [2], in assay [3], in assay [17], in assay [4] and in assay [5]. Also, the outcome in [6], in [7], in assay [8], in assay [9], in assay [18] and in assay [11] was inactive. For the same compound, the compound was called inactive in assay [12], in assay [13], in [14] and in assay [16]. Further, in [15], the AC50 is 4.35 µM (active).

Take `O=C(CBr)OCc1ccccc1`: the outcome in [1], in assay [2], in assay [3], in [17], in [5] and in [18] was inactive. The result in assay [14] was inactive. Besides, in [4], the concentration at half-maximal activity (AC50) is 67.8 µM (active).

Consider `CCOc1ccc(C(C)(C)COCc2cccc(Oc3ccccc3)c2)cc1`, for which the compound was classed as inactive in [1], in assay [2], in assay [3], in [17], in assay [4] and in [5]. The outcome in [19], in assay [6], in assay [7], in assay [8], in assay [9] and in [11] was inactive. The result in assay [14] was inactive. Besides, the AC50 in [13] was 0.697 µM (active); in assay [15] it was 4.88 µM (active).
